Experimental data as given in the supplement of paper PMC10981050.
Values joined by “and” are separate entries in the source; they are usually repeats but may differ in a detail not shown here. Equal entries are not always repeated. Structures can show the parent of a compound that is named as a salt.

Experiments:
Test in all cases: cell viability relative to vehicle control; higher = less cytotoxic
Settings in all cases: 10 µM
K562 = test system: K562
Summary of the method: (§1)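 Screening covered the Selleck bioactive, kinase and epigenetic probe libraries, less identity-inconsistent compounds, on CRISPR-edited mutant clones and isogenic wild-type clones of four leukaemia lines. Cells, at 2000 per well in 50 µL medium, received a single 10 µM acoustically dispensed dose. After 48 h the supernatant was removed and CellTiter-Glo luminescence was read. Viability was analysed in Genedata Screener as percent of the on-plate vehicle control.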

MARIMO = test system: MARIMO
Summary of the method: as §1

MOLM14 = test system: MOLM14
Summary of the method: as §1

OCI-AML2 = test system: OCI-AML2
Summary of the method: as §1

Compound	cell viability (K562; SRSF2 genotype: SRSF2 P95H/wt)	cell viability (K562; SRSF2 genotype: SRSF2 wt/wt)	cell viability (MARIMO; SRSF2 genotype: SRSF2 P95H/wt)	cell viability (MARIMO; SRSF2 genotype: SRSF2 wt/wt)	cell viability (MOLM14; SRSF2 genotype: SRSF2 P95H/wt)	cell viability (MOLM14; SRSF2 genotype: SRSF2 wt/wt)	cell viability (OCI-AML2; SRSF2 genotype: P95H/wt)	cell viability (OCI-AML2; SRSF2 genotype: wt/wt)
CC(C)NCC(O)COc1cccc2ccccc12 (stereo not drawn) [Propranolol HCl]	94% and 88.3%	97.6%	86.2%	92.9%	94.2%	98.2%	84.7%	97%
Nc1nc(=O)n([C@@H]2CS[C@H](CO)O2)cc1F [Emtricitabine]	106% and 105%	104%	103%	106%	104%	107%	102%	108%
COc1cc2ncnc(Oc3cccc(NC(=O)Nc4cc(C(C)(C)C(F)(F)F)on4)c3)c2cc1OC	23.5% and 40.4%	24.8%	79.4%	85%	33.8%	23.7%	60.3%	61.5%
NCCCCCN [Cadaverine]	104% and 94%	99.5%	100%	101%	95.9%	101%	97.1%	97.7%
C#C[C@]1(O)CC[C@H]2[C@@H]3CCc4cc(OC5CCCC5)ccc4[C@H]3CC[C@@]21C [Quinestrol]	78.4% and 83.7%	71%	62.4%	57.9%	78.8%	79.2%	49.7%	60.6%
CNc1nc(Nc2cnn(C3CCN(C4COC4)CC3F)c2Cl)ncc1C(F)(F)F (stereo not drawn)	89.6% and 89%	91.7%	76.2%	80.1%	38.2%	36.4%	46.3%	47.6%
C[C@@H](N)[C@H]1CC[C@H](C(=O)Nc2ccncc2)CC1	105% and 97.4%	102%	93.7%	94.6%	97.2%	96.9%	85.9%	91.2%
O=C1C(=Cc2ccncc2)CCCC1=Cc1ccncc1	7.78% and 5.31%	20.5%	1.92%	0.58%	2.47%	0.31%	0.15%	0.12%
COc1cc(-c2cn(C)c(=O)c3cnccc23)cc(OC)c1CN(C)C	104% and 95.7%	105%	99.4%	87.2%	103%	95.9%	98.6%	113%
OC[C@H]1O[C@@H](Oc2cc3c(O)cc(O)cc3[o+]c2-c2ccc(O)c(O)c2)[C@H](O)[C@@H](O)[C@@H]1O [Cyanidin-3-O-glucoside chloride]	93.5% and 89%	87.1%	91.6%	92.6%	90.4%	91.1%	83%	86.2%
CC(C)=CCCC(C)(O)C1CCC2(C)C1C(O)CC1C3(C)CCC(O)C(C)(C)C3CCC12C [(20S)-Protopanaxadiol]	98% and 105%	107%	96.7%	109%	102%	102%	115%	93.5%
COC(=O)c1cc(OC)c2c(c1-c1c(C(=O)OC)cc(OC)c3c1OCO3)OCO2 [Bifendate]	109%	98.7%	101%	101%	99.3%	101%	106%	94.3%
Clc1ccc(COC(Cn2ccnc2)c2ccc(Cl)cc2Cl)c(Cl)c1 (stereo not drawn) [Miconazole nitrate]	68.8% and 61.8%	67.2%	70%	76.1%	57.4%	64.3%	66.2%	63.4%
CC(OC(=O)OC1CCCCC1)OC(=O)C1=C(CSc2nnnn2CCN(C)C)CS[C@@H]2[C@H](NC(=O)Cc3csc(N)n3)C(=O)N12 (stereo partly drawn) [Cefotiam Hexetil Hydrochloride]	105% and 98.2%	93.7%	87.5%	94.9%	89.9%	94.3%	90%	93.8%
CC(=O)OC1CCC2C3CCc4cc(O)ccc4C3CCC12C (stereo not drawn)	96.5% and 85%	90.6%	85.8%	98.9%	96.9%	96.2%	87.7%	96.1%
O=C(NC1CCN(CCCCC2(C(=O)NCC(F)(F)F)c3ccccc3-c3ccccc32)CC1)c1ccccc1-c1ccc(C(F)(F)F)cc1 [Lomitapide Mesylate]	0.41% and 0.38%	0.33%	0.5%	0.68%	0.26%	0.3%	0.27%	0.3%
Cc1cc(C(N)=O)ccc1-n1c(CCC(=O)O)ccc1-c1ccc(-n2ccnc2)cc1	101% and 109%	108%	105%	98%	105%	108%	109%	124%
CCOC(=O)C1=C(C)NC(C)=C(C(=O)OC)C1c1cccc([N+](=O)[O-])c1 (stereo not drawn) [Nitrendipine]	101% and 104%	100%	97.3%	99.9%	97.7%	103%	122%	111%
Cc1cc(N2CCOCC2)ccc1Nc1nc(NC2CCCCC2)c2[nH]cnc2n1	86.8% and 92.1%	94.6%	53%	53.9%	49.6%	39%	37.8%	39.8%
C[C@H](NC(=O)CCc1nc2ccccc2c(=O)[nH]1)c1ccccc1	103%	108%	106%	100%	105%	100%	105%	121%
COc1ccc2cc3[n+](cc2c1OC)CCc1cc2c(cc1-3)OCO2 [Berberine]	65.6% and 74.1%	72.6%	67.3%	62.1%	75.4%	81.8%	52%	53.8%
